Active and inactive are the calls of the source.

In the first assay the test system is Sonic hedgehog protein (Shh). Put plainly: small-molecule binders of Shh protein, primary screen, biochemical, small-molecule microarray, 635/667 nm fluorescence (AID 1151).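 Further: Shh protein binding to compounds spotted on small-molecule microarray slides; score combines spot fluorescence intensity with signal-to-noise across triplicate slides.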 The conditions noted are these: small-molecule microarray binding, 635 nm fluorescence; higher = more signal.
For `CCOC(=O)C[C@H]1[C@H](OC(=O)Cc2ccc3c(c2)OCO3)[C@@H](NC(=O)C2CCCCC2)c2cc(OCCCO)ccc2N1C(=O)c1ccccc1`, the composite z-score came to 0.0725.

`COc1ccc([Si](C)(C)[C@@H]2[C@@H](CCO)O[C@]3(C(=O)N(Cc4ccccc4)c4ccc(N5CCOC5=O)cc43)[C@H]2C)cc1` yielded a composite z-score of 1.39.

Compound `C=C(/C(=C/C[C@H](OC(C)=O)c1ccc(CO)o1)c1cnc2ccccc2c1)C(C)C` gave a composite z-score of 1.65.

Turning to `CCCCCCCCCCC(O)C1C=CC2C(=O)N(c3ccccc3)C(=O)C2N1Nc1ccc(C#N)cc1` (stereo unspecified), the composite z-score was 0.314.

System in a further assay: not listed separately
Put plainly: E. coli DRC41 culture turbidity changes, primary screen, E. coli filamentation inducer project, strain DRC41, OD650, 48 h (AID 1152).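 Further: E. coli MC1000 strain DRC41 lacking acrAB efflux pump and sulA.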 The conditions noted are these: E. coli DRC41 (acrAB sulA), higher = more signal, called active from +8 up or from −8 down.
As to `COc1cc2c(cc1O)C(c1cccs1)N(Cc1cc3c(cc1Br)OCO3)CC2` (stereo unspecified), the z-score was -1.8 (inactive).

In the case of `CCC#CCN(Cc1ccccc1Br)[C@H](/C=C/C1CC1)[C@@H](O)Cc1ccccc1`, the z-score is 2.06 (inactive).

Take `COC(=O)[C@@]1(Cc2ccccc2)[C@H]2c3cc(C(=O)N4CCCC4)n(CCc4ccccn4)c3C[C@H]2CN1C(=O)c1ccccc1`: the z-score is -1.5 (inactive).

Take `CCCCC(CC)C(O)C1C=CC2C(=O)N(c3ccccc3)C(=O)C2N1Nc1ccccc1F` (stereo unspecified): the z-score is 0.351 (inactive).

As for `[N-]=[N+]=Nc1ccccc1[C@@H]1OC(c2ccc(OCCCO)cc2)=N[C@]1(Cc1ccccc1)C(=O)N1CCCCC1`, the z-score is 0.227 (inactive).

As to `CC1CC/C=C\[C@H]2OC34C=CCN(C(C)C)C(=O)[C@H]3N(CCO)C(=O)[C@@H]4C2C(=O)O1` (stereo partly specified), the z-score is 0.904 (inactive).

Turning to `CCOC(=O)C1=C[C@@H](C(C)(C)C)N(S(=O)(=O)c2ccc(C)cc2)[C@H]1c1cccc2ccccc12`, the z-score was -1.11 (inactive).

Values taken from PubChem BioAssay.
